The values that follow come from PubChem BioAssay.

Activity calls are given as the source filed them.

Assay [1] relates to Human papillomavirus type 1a protein E7 (residues 44-93). Put plainly: HPV1a E7 fragment binders on microarrays, primary screen, biochemical, small-molecule microarray, residues 44-93, 635 nm fluorescence (AID 1108).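 Further: E7 fragment applied at 1 µg/mL in TBST for 1 h at 4 C; score combines spot fluorescence with its signal to noise ratio.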 The conditions noted are these: small-molecule microarray binding, fluorescence 635 nm; higher = more signal.
Assay [2] in a line: modulators of HCV replicon luciferase signal, primary screen, HCV replication inhibitor project, Huh7 cells, luciferase reporter (AID 1109).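 Further: huh7 hepatoma cells harbouring a luciferase neomycin HCV replicon reporter; luciferase luminescence as measure of HCV replicon replication; test concentration not given here.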 To be noted: 48 h, higher = more signal.
Assay [3] has as its target Left-right determination factor 2 (Homo sapiens) (UniProt O00292). Description: LEFTY2 binders on small-molecule microarrays, primary screen, biochemical, small-molecule microarray, 635 nm fluorescence scan (AID 1110). To be noted: LEFTY2 binding, higher = more signal.
Assay [4] concerns the target Calmodulin-1 (Homo sapiens) (UniProt P0DP23). Description: CALM1 binders on microarrays, EGTA buffer, profiling panel, biochemical, small-molecule microarray, Cy5-labelled CALM1 (AID 1111).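 Further: labelled calmodulin applied in Tris saline Tween buffer holding calcium plus EGTA and DTT.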 The conditions noted are these: Cy5-CALM1 binding fluorescence, higher = more signal.
The target is the same in assay [5]. Put plainly: calcium-bound CALM1 binders on microarrays, profiling panel, artefact control for SMM control-protein annotation, biochemical, small-molecule microarray, Cy5-labelled CALM1, plus calcium (AID 1112).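 Further: score merges spot fluorescence with signal to noise from triplicate slides.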 The conditions noted are these: Cy5-CALM1 binding fluorescence, higher = more signal.
Assay [6] is described as follows: small-molecule microarray binders of probe aWnt5a, primary screen, biochemical, biotinylated probe, 635/667 nm fluorescence (AID 1113).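 Further: score merges 667 nm fluorescence intensity with signal-to-noise per printed feature.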 To be noted: higher = more signal.
A short description of assay [7]: small-molecule microarray binders of probe aShh, primary screen, biochemical, biotinylated probe, 635/667 nm fluorescence (AID 1114).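 Further: probe is biotin-labelled aShh protein from a stem cell growth factor screen; measures binding of labelled protein to compounds printed on the slide; score merges feature fluorescence at 667 nm with signal-to-noise.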 To be noted: higher = more signal.
A short description of assay [8]: small-molecule microarray binders of probe aNog, primary screen, biochemical, biotinylated probe, 635/667 nm fluorescence (AID 1115).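 Further: probe is biotinylated aNog protein used at 0.15 µg/mL for 1 h at 4 C; z-score combines 667 nm fluorescence of each spot with its signal to noise.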 The conditions noted are these: higher = more signal.
In assay [9] the target is Torsin-1A-interacting protein 1 (Homo sapiens) (UniProt Q5JTV8). Description: LAP1 binders from COS7 cell lysate, primary screen, small-molecule microarray, 635/667 nm fluorescence (AID 1116). To be noted: COS7-hLAP1 lysate binding, 635 nm fluorescence, higher = more signal.
The target of assay [10] is Alpha-bungarotoxin (Bungarus multicinctus) (UniProt P60615). Put plainly: alpha-bungarotoxin binders on microarray, profiling panel, artefact control for SMM control protein annotation, biochemical, small-molecule microarray, Alexa647 label, 635/667 nm fluorescence (AID 1117). To be noted: alpha-BTX-A647 binding fluorescence, higher = more signal.
For the next assay, the target named is Albumin (Bos taurus) (UniProt P02769). Description: bovine serum albumin binders on microarray, profiling panel, artefact control for SMM control protein annotation, biochemical, small-molecule microarray, Alexa647 label, 635/667 nm fluorescence (AID 1118).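 Further: score merges 667 nm emission intensity and signal-to-noise per printed compound spot.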 The conditions noted are these: BSA-A647 binding, fluorescence 635 nm, higher = more signal.
A short description of assay [11]: small-molecule microarray binders of probe aXIP, primary screen, biochemical, NeuroSMM set, 635/667 nm fluorescence (AID 1119).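 Further: probe is the protein aXip251-270 applied at 1 µg/mL to compound-printed slides; binding of probe to printed compounds measured as 667 nm fluorescence plus signal to noise.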 The conditions noted are these: higher = more signal, called active from +8 up or from −8 down.
Assay [12] can be described thus: small-molecule binders of probe aNOTCH3, primary screen, biochemical, small-molecule microarray, 635/667 nm fluorescence (AID 1120).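 Further: probe is a biotin-tagged antibody raised against NOTCH3 rather than NOTCH3 protein; score merges spot fluorescence near 667 nm with spot signal to noise.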 To be noted: higher = more signal.
Assay [13] is described as follows: small-molecule binders of probe aNOTCH2, primary screen, biochemical, small-molecule microarray, 635/667 nm fluorescence (AID 1121).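 Further: score merges feature fluorescence read at 667 nm with its signal to noise.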 The conditions noted are these: higher = more signal.
In assay [14] the target is Carbonic anhydrase 2 (Homo sapiens) (UniProt P00918). Put plainly: CAII small-molecule binders, profiling panel, biochemical, small-molecule microarray, Alexa647-labelled CAII (AID 1122). To be noted: CAII-A647 binding fluorescence, higher = more signal.
Assay [15] in a line: COS7 lysate on small-molecule microarray, probe aHis, 635 nm (AID 1123).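 Further: z-score combines 667nm fluorescence intensity with signal-to-noise per printed compound spot.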 To be noted: COS7 cell lysate, fluorescence, higher = more signal.
Assay [16] in a line: compound binding in COS7 lysate, probe aLAP1, primary screen, cell lysate, small-molecule microarray (AID 1124).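 Further: lysate comes from COS7 cells expressing LAP1 and is applied at 0.3 µg/mL; score merges spot fluorescence near 667 nm with signal-to-noise over triplicate slides.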 The conditions noted are these: probe aLAP1, fluorescence, higher = more signal.
The next assay has as its system Sam68 (KHDRBS1). Put plainly: Sam68 small-molecule binders, primary screen, biochemical, small-molecule microarray, 635 nm fluorescence (AID 1125).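 Further: score merges 667 nm channel intensity with signal to noise over triplicate slides.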 The conditions noted are these: small-molecule microarray binding, higher = more signal.
In assay [17] the test system is Chordin-like protein 2 (CHRDL2). Description: CHRDL2 small-molecule binders, primary screen, biochemical, small-molecule microarray, 635 nm fluorescence (AID 1126).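 Further: printed compound slides probed with Chrdl2 protein at 4 µg/mL for 1 h at 4 C; score merges 667 nm emission intensity with signal to noise over three replicate slides.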 To be noted: small-molecule microarray binding, fluorescence 635 nm; higher = more signal.
Assay [18] deals with Concanavalin-A (Canavalia ensiformis) (UniProt P02866). Put plainly: ConA small-molecule binders, primary screen, artefact control for SMM control protein annotation, biochemical, small-molecule microarray, Alexa647 label, 635 nm (AID 1127).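 Further: z combines 667 nm emission intensity with signal-to-noise across three replicate slides.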 The conditions noted are these: ConA-A647 binding fluorescence, higher = more signal.
Concanavalin-A (Canavalia ensiformis), sequence (P02866 whole entry, looked up): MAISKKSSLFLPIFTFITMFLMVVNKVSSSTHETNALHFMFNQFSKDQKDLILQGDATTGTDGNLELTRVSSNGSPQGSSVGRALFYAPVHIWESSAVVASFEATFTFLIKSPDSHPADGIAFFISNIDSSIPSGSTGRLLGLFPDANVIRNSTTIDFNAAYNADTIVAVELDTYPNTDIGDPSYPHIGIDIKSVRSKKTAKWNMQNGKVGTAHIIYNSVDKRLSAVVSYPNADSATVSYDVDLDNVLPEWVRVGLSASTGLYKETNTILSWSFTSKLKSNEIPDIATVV

Left-right determination factor 2 (Homo sapiens), sequence (O00292 whole entry, looked up): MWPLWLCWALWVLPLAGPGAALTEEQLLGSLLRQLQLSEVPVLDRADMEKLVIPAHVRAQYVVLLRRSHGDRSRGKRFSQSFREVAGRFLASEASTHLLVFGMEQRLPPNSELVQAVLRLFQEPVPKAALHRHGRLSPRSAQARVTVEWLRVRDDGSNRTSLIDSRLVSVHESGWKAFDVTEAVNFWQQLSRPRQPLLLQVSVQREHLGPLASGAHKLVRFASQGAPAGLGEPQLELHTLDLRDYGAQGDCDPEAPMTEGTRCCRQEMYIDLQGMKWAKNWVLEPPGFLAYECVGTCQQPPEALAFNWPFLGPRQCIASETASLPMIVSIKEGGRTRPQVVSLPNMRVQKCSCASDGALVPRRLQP
Alpha-bungarotoxin (Bungarus multicinctus), sequence (P60615 whole entry, looked up): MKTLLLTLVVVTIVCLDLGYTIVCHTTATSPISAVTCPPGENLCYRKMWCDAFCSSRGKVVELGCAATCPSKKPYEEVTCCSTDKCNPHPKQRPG
Torsin-1A-interacting protein 1 (Homo sapiens), sequence (Q5JTV8 whole entry, looked up): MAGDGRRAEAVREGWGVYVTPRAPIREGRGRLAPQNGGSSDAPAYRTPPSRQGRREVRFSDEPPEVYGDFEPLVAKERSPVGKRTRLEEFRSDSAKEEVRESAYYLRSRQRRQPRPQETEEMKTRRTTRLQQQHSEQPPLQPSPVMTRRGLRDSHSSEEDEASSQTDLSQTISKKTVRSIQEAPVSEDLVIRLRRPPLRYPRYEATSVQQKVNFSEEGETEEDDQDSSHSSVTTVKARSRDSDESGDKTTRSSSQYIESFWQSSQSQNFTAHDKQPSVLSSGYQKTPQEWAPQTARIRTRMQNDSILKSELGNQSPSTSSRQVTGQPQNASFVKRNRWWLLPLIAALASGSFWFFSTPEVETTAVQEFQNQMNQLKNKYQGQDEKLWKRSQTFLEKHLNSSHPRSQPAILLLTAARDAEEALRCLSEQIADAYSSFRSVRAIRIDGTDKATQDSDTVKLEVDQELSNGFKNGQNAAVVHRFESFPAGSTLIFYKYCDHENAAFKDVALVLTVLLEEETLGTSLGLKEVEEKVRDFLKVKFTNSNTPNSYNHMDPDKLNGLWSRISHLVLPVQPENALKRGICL
Albumin (Bos taurus), sequence (P02769 whole entry, looked up): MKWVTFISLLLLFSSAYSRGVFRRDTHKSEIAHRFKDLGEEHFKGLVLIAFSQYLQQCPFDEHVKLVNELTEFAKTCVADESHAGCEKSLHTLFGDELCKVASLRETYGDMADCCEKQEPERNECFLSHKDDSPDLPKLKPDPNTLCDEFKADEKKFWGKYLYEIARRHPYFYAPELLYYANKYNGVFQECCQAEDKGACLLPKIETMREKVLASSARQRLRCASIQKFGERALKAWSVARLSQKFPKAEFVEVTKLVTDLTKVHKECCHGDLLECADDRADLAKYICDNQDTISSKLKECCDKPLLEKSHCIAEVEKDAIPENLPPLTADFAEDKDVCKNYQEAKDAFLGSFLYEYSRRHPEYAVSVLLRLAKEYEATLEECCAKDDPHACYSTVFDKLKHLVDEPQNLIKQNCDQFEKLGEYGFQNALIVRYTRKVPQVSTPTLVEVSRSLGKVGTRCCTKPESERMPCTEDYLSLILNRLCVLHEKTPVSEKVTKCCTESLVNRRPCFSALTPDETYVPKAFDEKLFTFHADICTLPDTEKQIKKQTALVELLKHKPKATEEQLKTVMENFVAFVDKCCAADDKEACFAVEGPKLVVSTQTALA

For the compound `COc1ccc([Si](C)(C)[C@H]2[C@H](CCn3cc(CCO)nn3)O[C@@]3(C(=O)N(Cc4cccc(N5C(=O)c6cccc7cccc5c67)c4)c4ccccc43)[C@@H]2C)cc1`, the composite z-score in [1] is 1.1; in assay [3] it was 0.464; in assay [4], 0.35; in assay [5], 0.241; in assay [6], -0.136; in assay [7], 0.131. Further, the composite z-score in assay [8] is 1.01; in assay [9] it was 1.46; in [10] it was 1.07; with Albumin (Bos taurus) it was 0.451; in assay [12], 0.0311; in assay [13], -0.0974. For the same compound, the composite z-score in [14] was determined as 0.584; in assay [15] it was 0.791; in [16], 1.65; in the assay with Sam68 (KHDRBS1), 1.22; in assay [17] it was 0.438; in [18], 1.11. In assay [2], this compound came in with a z-score of -5.14. In [11], the composite Z-score was 0.525 (inactive).
Regarding `CC(C)CNC(=O)[C@@]1(c2ccc([N+](=O)[O-])cc2)CC(=O)N(C(C)C)[C@@H]1c1ccc(CO)cc1`, the composite z-score was 0.212 in [1]; -1.53 in assay [3]; -0.505 in [4]; 0.739 in [5]; -0.12 in assay [6]; -0.0738 in assay [7]. In addition, the composite z-score in assay [8] was -0.428; in [9] it was -0.534; in assay [10] it was -0.186; with Albumin (Bos taurus), 0.1; in assay [12], -0.273; in assay [13] it was -0.161. Further, the composite z-score in assay [14] is 0.735; in assay [15], 1.59; in assay [16], 0.664; with Sam68 (KHDRBS1) it was 0.3; in [17], -2.39; in assay [18] it was 0.0801. This compound also gave a z-score in assay [2] of -0.687. Besides, in assay [11], the composite Z-score was 1 (inactive).
Regarding `[N-]=[N+]=NCc1ccccc1C[C@@]1(C(=O)NCCN2CCOCC2)N=C(c2ccc(OCCCO)cc2)O[C@@H]1c1ccccc1CN=[N+]=[N-]`, the composite z-score in assay [1] is 1.42; in assay [3], 0.461; in [4], 1.68; in [5], 0.191; in assay [6], 0.0037; in assay [7], 0.199. Further, the composite z-score in assay [8] is 0.291; in assay [9] it was 0.272; in assay [10], 1.04; with Albumin (Bos taurus), 0.511; in assay [12] it was 0.338; in assay [13], 0.12. In addition, the composite z-score amounted to 0.568 in [14]; 2.23 in assay [15]; 0.0232 in assay [16]; 1.31 with Sam68 (KHDRBS1); 0.139 in assay [17]; 1.06 in assay [18]. Further, the z-score in [2] is -2.7. Also, in assay [11], the composite Z-score was -0.0957 (inactive).
Consider `C[N+](C)(C)CCCCCCNC(=O)[C@@H]1C[C@@H]2C(=O)NCC(=O)N2[C@@H]1c1cccc(OCCO)c1`, for which the composite z-score in assay [1] was 0.891; in assay [3], 0.695; in [4], 0.21; in [5] it was -0.359; in [6], -0.18; in assay [7], -0.333. Moreover, the composite z-score in assay [8] is -0.0317; in assay [9] it was 0.602; in [10], 1.96; with Albumin (Bos taurus), -0.205; in [12], -0.0338; in assay [13], -0.14. The composite z-score is 0.656 in [14]; 1.1 in assay [15]; -0.426 in assay [16]; 0.73 in the assay with Sam68 (KHDRBS1); 1.31 in [17]; 1.15 in [18]. This compound also showed a z-score in assay [2] of 1.99. The composite Z-score in assay [11] is 0.605 (inactive).
With `O=C(NCc1ccccc1)[C@]1(Cc2ccccc2)N=C(c2ccc(OCCCO)cc2)O[C@@H]1c1ccccc1`, the composite z-score was 1.4 in [1]; -0.126 in [3]; 2.01 in assay [4]; 1.1 in assay [5]; -0.13 in [6]; -0.305 in assay [7]. For the same compound, the composite z-score in [8] was 0.044; in [9] it was 0.652; in assay [10] it was 0.351; with Albumin (Bos taurus), 0.895; in [12] it was 0.062; in [13], -0.0519. Further, the composite z-score in assay [14] is 0.604; in assay [15], 1.32; in [16], 0.225; in the assay with Sam68 (KHDRBS1), 0.938; in [17], -0.243; in assay [18] it was 0.418. Moreover, the z-score in assay [2] was -2.58. In assay [11], the composite Z-score is 0.638 (inactive).
